# Test results taken from PubChem BioAssay (Tox21).
# Results filed as inconclusive are left out. A call without a number means that no potency is given here. A number with no mark means an inactive call. Active and inactive are the calls of the source. Unless noted, calls come from the whole dose curve; as a rule, active = well fitted curve in the direction sought with a large enough effect in the repeat runs; inconclusive = weak or mixed curves; inactive = no such curve, though single readings can be large; an effect the other way counts as inactive or inconclusive.
# Assays:
# [1] = qHTS assay to identify small molecule agonists of the NFkB signaling pathway (AID 1159509; active = well fitted curve in the direction sought with a large enough effect in the signal ratio in the repeat runs, not every such curve was filed as active; the % refers to the signal ratio; note: series mostly up to about 61 µM)
# Method in brief: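 Beta-lactamase reporter assay run in quantitative high-throughput format on an NF-kB-responsive ME-180 line, with 5 hr compound treatment and a FRET-based blue/green fluorescence readout.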
# [2] = qHTS assay to identify small molecule agonists of the NFkB signaling pathway - cell viability counter screen (AID 1159515; calls by dose curve; note: series mostly up to about 61 µM; nearly all actives have a fitted effect of over 55% in size)
# Method in brief: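 Cells are seeded (2,000 NFkB-bla ME-180 per well), rested overnight, and dosed with DMSO-dissolved compounds for 5 hr at 37 C. Viability is then read by CellTiter-Glo luminescence after 30 min at room temperature.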
# [3] = qHTS assay to identify small molecule agonists of the endoplasmic reticulum stress response signaling pathway - cell viability counter screen (AID 1159517; calls by dose curve;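 note: HeLa cells carrying an ER stress response element beta-lactamase reporter; series mostly up to about 61 µM; nearly all actives have a fitted effect of over 50% in size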)
# Method in brief: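 After overnight attachment, ESRE-bla HeLa cells were treated with Tox21 library compounds for 5 hr. CellTiter-Glo luminescence, read 30 min post-addition at room temperature, reported viability.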
# [4] = qHTS assay to identify small molecule agonists of the AP-1 signaling pathway - cell viability counter screen (AID 1159525; calls by dose curve; note: nearly all actives have a fitted effect of over 55% in size)
# Method in brief: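 Intracellular ATP by Cell Titer Glo luminescence (30 min, RT) in the same ME-180 AP-1-bla wells after the 5 h compound exposure at 37 °C. Normalised to tetra n-octyl ammonium bromide and DMSO controls.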
# [5] = qHTS assay to identify small molecule agonists of the AP-1 signaling pathway (AID 1159526; calls by dose curve)
# [6] = qHTS assay to identify small molecule agonists of the RXR signaling pathway - cell viability counter screen (AID 1159529); note: nearly all actives have a fitted effect of over 50% in size; note: potency is the fitted concentration of half-maximal effect
# Method in brief: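 Steps: seed RXR-alpha-UAS-bla HEK 293T cells in assay medium containing 2% charcoal-stripped FBS; incubate 5 hr; add compounds in DMSO; incubate 16 hr at 37 C; after the bla read, add CellTiter-Glo and read luminescence at 30 min.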
# [7] = qHTS assay to identify small molecule antagonists of the retinoid acid receptor (RAR) signaling pathway - cell viability counter screen (AID 1159551); note: nearly all actives have a fitted effect of over 35% in size
# Method in brief: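 Cells (C3RL4) are plated, incubated overnight, dosed with compound in DMSO, then given retinol at 1 uM final. After 6 h at 37 C, CellTiter-Glo is added and luminescence read following 30 min at room temperature.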
# [8] = qHTS assay to identify small molecule antagonists of the vitamin D receptor (VDR) signaling pathway - cell viability counter screen (AID 743225); note: nearly all actives have a fitted effect of over 50% in size; note: potency is the fitted concentration of half-maximal effect
# Method in brief: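 HEK293T VDR-bla; cpd + 1a,25-(OH)2D3 3 nM final, 16 h 37C/5% CO2; B/G FRET substrate 2 h RT; then CellTiter-Glo 30 min RT, luminescence.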
# [9] = qHTS assay to identify small molecule agonists of the endoplasmic reticulum stress response signaling pathway (AID 1159516; active = well fitted activation curve with a large enough effect in the signal ratio in the repeat runs, not every such curve was filed as active; the % refers to the signal ratio)
# Method in brief: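 Cells are seeded at 1,500 per well and incubated overnight. Compounds in DMSO are added for 5 hr at 37 C, then beta-lactamase FRET substrate for 2 hr at room temperature, and fluorescence at 460 and 530 nm is measured.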
# [10] = qHTS assay to identify small molecule antagonists of the retinoid-related orphan receptor gamma (ROR-gamma) signaling pathway - cell viability counter screen (AID 1159520); note: nearly all actives have a fitted effect of over 50% in size
# Method in brief: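 Cytotoxicity was read from cellular ATP (CellTiter-Glo luminescence) after 16 hr at 37 C with 1 uM doxycycline induction. The inducer was added 2 hr after compound transfer to Tet-on ROR gamma CHO cells.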
# [11] = biological target: Nuclear receptor ROR-gamma (Homo sapiens) (UniProt P51449); experiment: qHTS assay to identify small molecule antagonists of the retinoid-related orphan receptor gamma (ROR-gamma) signaling pathway (AID 1159521; note: nearly all actives have a fitted effect of over 50% in size; note: potency is the fitted concentration of half-maximal effect)
# Method in brief: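 Cells were plated, rested 4 h at 37 C, exposed to compounds for 2 h, then given 1 uM final doxycycline hyclate to induce RORγ expression. After 16 h, ONE-Glo luminescence from the ROR response element reporter was measured.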
# [12] = qHTS assay to identify small molecule antagonists of the retinoic acid receptor (RAR) signaling pathway (AID 1159552; note: nearly all actives have a fitted effect of over 50% in size)
# Method in brief: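 Retinol at 1 uM final stimulated RARE-luciferase expression in C3RL4 cells exposed to test compounds for 6 hr at 37 C. Reduced luminescence, read 30 min after detection reagent, indicated pathway antagonism.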
# [13] = qHTS assay to identify small molecule agonists of the retinoic acid receptor (RAR) signaling pathway (AID 1159553); note: potency is the fitted concentration of half-maximal effect
# Method in brief: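 Seed C3RL4 reporter cells at 1,000 per well and incubate overnight at 37 C. Add compounds in DMSO, incubate 6 hr. Add luciferase reagent, wait 30 min at room temperature, read luminescence.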
# [14] = biological target: Retinoic acid receptor RXR-alpha (Homo sapiens) (UniProt P19793); experiment: qHTS assay to identify small molecule agonists of the RXR signaling pathway (AID 1159527; calls by dose curve; note: nearly all actives have a fitted effect of over 35% in size)
# Method in brief: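 Cells plated at 2,000/well, rested 5 hr at 37 C, pin-dosed with DMSO compound solutions, incubated 16 hr, then loaded with B/G FRET substrate for 2 hr at RT before dual-emission fluorescence reading.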
# [15] = qHTS assay to identify small molecule antagonists of the estrogen related receptor (ERR) signaling pathway - cell viability counter screen (AID 1224818); note: series mostly up to about 46 µM
# Method in brief: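 ERR cells, 2,000/well; 6 h settle at 37 C/5% CO2; compound pin transfer (DMSO); 17.5 h at 37 C; CellTiter-Fluor, 30 min, fluorescence read.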
# [16] = qHTS assay to identify small molecule antagonists of the estrogen related receptor (ERR) signaling pathway (AID 1224819)
# Method in brief: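 qHTS in ERR cells, 2,000/well, 1536 format. Cpd (DMSO) added after 6 h settle, 18 h 37 C. One-Glo luminescence, 30 min RT.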
# [17] = qHTS assay to identify small molecule agonists of the estrogen related receptor (ERR) signaling pathway (AID 1224820)
# Method in brief: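 Following a 6 h settling period, 2,000 ERR cells per well receive DMSO-dissolved compounds by pin tool and incubate 18 h at 37 C; agonist activity is scored from One-Glo luminescence read 30 min post-addition.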
# [18] = test system: estrogen-related receptor alpha (ERRalpha) with PGC-1alpha coactivator, human; experiment: qHTS assay to identify small molecule antagonists of the estrogen related receptor signaling pathway with the pleiotropic PPARgamma coactivator (PGC) (AID 1224821; calls by dose curve)
# Method in brief: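 Screening used NTP's PGC/ERR cells, dosed via pin tool with compound in DMSO alongside positive and negative controls. After 18 h at 37 C, One-Glo reagent sat 30 min at room temperature before luminescence detection.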
# [19] = qHTS assay to identify small molecule antagonists of the estrogen related receptor signaling pathway with the pleiotropic PPARgamma coactivator (PGC) cell viability counter screen (AID 1224822;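 note: series mostly up to about 46 µM; viability read after 17.5 h compound exposure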)
# Method in brief: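 Multiplexed viability counter screen run in PGC/ERR cells treated with compounds for 17.5 h at 37 C; live-cell protease signal measured by CellTiter-Fluor fluorescence.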
# [20] = qHTS assay to identify small molecule agonists of the estrogen related receptor signaling pathway with the pleiotropic PPARgamma coactivator (PGC) (AID 1224823)
# Method in brief: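 In this quantitative high-throughput screen, an 18 h, 37 C treatment of PGC/ERR cells with compounds in DMSO preceded a One-Glo luminescence read taken after 30 min at room temperature.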
# Chain of Retinoic acid receptor RXR-alpha (Homo sapiens) (P19793 whole entry, looked up): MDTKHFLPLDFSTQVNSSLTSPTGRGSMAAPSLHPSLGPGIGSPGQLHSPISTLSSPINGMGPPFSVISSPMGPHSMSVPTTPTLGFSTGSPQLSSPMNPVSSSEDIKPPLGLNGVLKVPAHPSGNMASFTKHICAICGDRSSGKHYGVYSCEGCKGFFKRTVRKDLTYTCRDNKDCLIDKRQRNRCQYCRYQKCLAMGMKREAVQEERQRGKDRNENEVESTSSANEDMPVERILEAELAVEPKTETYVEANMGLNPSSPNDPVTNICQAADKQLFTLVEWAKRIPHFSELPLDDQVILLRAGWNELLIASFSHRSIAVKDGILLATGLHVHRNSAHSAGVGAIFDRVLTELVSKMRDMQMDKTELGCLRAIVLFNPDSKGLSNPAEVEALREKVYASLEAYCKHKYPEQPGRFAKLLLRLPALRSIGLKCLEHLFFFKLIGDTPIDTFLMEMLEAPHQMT
smiles,measurement,setting,value
C=C(C)C(=O)OCCOC(=O)CC(C)=O,outcome,[1],inactive
same,outcome,[2],inactive
same,outcome,[3],inactive
same,outcome,[4],inactive
same,outcome,[5],inactive
same,Potency,[6],inactive
same,Potency,[7],inactive
O=C(/C=C/c1ccccc1)OCCCc1ccccc1,Potency,[8],inactive
same,outcome,[1],inactive
same,outcome,[2],inactive
same,outcome,[9],inactive
same,Potency,[10],inactive
same,Potency,[11],inactive
same,outcome,[4],inactive
same,outcome,[5],inactive
same,Potency,[6],inactive
same,Potency,[7],inactive
same,Potency,[12],inactive
same,Potency,[13],61.1 µM (active)
C/C(=N/NC(=O)c1ccncc1)C(=O)O,outcome,[1],inactive
same,outcome,[2],inactive
same,outcome,[3],inactive
same,Potency,[10],inactive
same,outcome,[4],inactive
same,outcome,[5],inactive
same,Potency,[7],inactive
Cc1ccnc2ccccc12,Potency,[8],inactive
same,outcome,[1],inactive
same,outcome,[2],inactive
same,outcome,[3],inactive
same,Potency,[10],inactive
same,outcome,[4],inactive
same,outcome,[5],inactive
same,Potency,[6],inactive
same,Potency,[7],inactive
same,Potency,[12],inactive
OC(CCCN1CCCCC1)(c1ccccc1)c1ccccc1,Potency,[8],inactive
same,outcome,[1],inactive
same,outcome,[2],inactive
same,outcome,[3],inactive
same,Potency,[10],inactive
same,outcome,[4],inactive
same,outcome,[5],inactive
same,Potency,[14],inactive
same,Potency,[7],inactive
CC1CC(O)CC(C)(C)C1 (stereo unspecified),Potency,[8],inactive
same,outcome,[1],inactive
same,outcome,[2],inactive
same,outcome,[3],inactive
same,Potency,[10],inactive
same,outcome,[4],inactive
same,outcome,[5],inactive
same,Potency,[7],inactive
same,Potency,[12],inactive
same,Potency,[13],inactive
COc1cc2[nH]c(=O)[nH]c(=O)c2cc1OC,Potency,[8],inactive
same,outcome,[1],inactive
same,outcome,[2],inactive
same,Potency,[10],inactive
same,Potency,[11],inactive
same,outcome,[4],inactive
same,outcome,[5],inactive
same,Potency,[14],inactive
same,Potency,[6],inactive
same,Potency,[7],inactive
same,Potency,[13],inactive
NC(=O)N(O)[C@@H]1C=C[C@H](Oc2cccc(Oc3ccc(F)cc3)c2)C1,Potency,[8],inactive
same,outcome,[1],inactive
same,outcome,[2],inactive
same,outcome,[3],inactive
same,Potency,[11],inactive
same,outcome,[4],inactive
same,Potency,[6],inactive
same,Potency,[7],inactive
same,Potency,[12],inactive
same,Potency,[13],61.1 µM (active)
CC[C@@H]([C@H](C)O)n1ncn(-c2ccc(N3CCN(c4ccc(OC[C@@H]5CO[C@@](Cn6cncn6)(c6ccc(F)cc6F)C5)cc4)CC3)cc2)c1=O,Potency,[8],23.9 µM (active)
same,outcome,[1],inactive
same,outcome,[2],inactive
same,outcome,[3],inactive
same,Potency,[11],944 nM (active)
same,outcome,[5],inactive
same,Potency,[14],inactive
same,Potency,[6],4.77 µM (active)
same,Potency,[13],inactive
COC(=O)c1cc(S(N)(=O)=O)ccc1OC,Potency,[8],inactive
same,outcome,[1],inactive
same,outcome,[2],inactive
same,outcome,[9],inactive
same,Potency,[11],inactive
same,outcome,[4],inactive
same,outcome,[5],inactive
same,Potency,[14],inactive
same,Potency,[6],inactive
same,Potency,[7],inactive
same,Potency,[12],inactive
same,Potency,[13],inactive
CC(=O)CC(c1ccc([N+](=O)[O-])cc1)c1c(O)c2ccccc2oc1=O (stereo unspecified),Potency,[8],inactive
same,outcome,[1],inactive
same,outcome,[9],inactive
same,outcome,[3],inactive
same,Potency,[10],inactive
same,outcome,[4],inactive
same,outcome,[5],inactive
same,Potency,[6],inactive
same,Potency,[7],inactive
CN1Cc2cc(C(=O)N3CCC(C4CCNCC4)CC3)ccc2N[C@@H](CC(=O)O)C1=O,Potency,[8],inactive
same,outcome,[1],inactive
same,outcome,[9],inactive
same,outcome,[3],inactive
same,outcome,[4],inactive
same,outcome,[5],inactive
same,Potency,[14],inactive
same,Potency,[6],inactive
same,Potency,[7],inactive
CC1C2CC(CC2C2CCCC(O)C2)C1(C)C (stereo unspecified),outcome,[1],inactive
same,outcome,[9],inactive
same,outcome,[3],inactive
same,Potency,[11],inactive
same,Potency,[6],38.9 µM (active)
CC(C)C(OC(=O)c1ccccc1)C(C)(C)COC(=O)c1ccccc1 (stereo unspecified),outcome,[1],inactive
same,outcome,[3],inactive
same,Potency,[10],inactive
same,outcome,[4],inactive
same,outcome,[5],inactive
same,Potency,[14],inactive
same,Potency,[7],inactive
same,Potency,[12],inactive
Cc1nc2ccccc2s1,Potency,[8],inactive
same,outcome,[1],inactive
same,outcome,[9],inactive
same,Potency,[10],inactive
same,Potency,[11],inactive
same,outcome,[4],inactive
same,outcome,[5],inactive
same,Potency,[6],inactive
same,Potency,[7],inactive
same,Potency,[12],inactive
same,Potency,[13],inactive
C/C=C/C=C/CCCCCCCO,Potency,[8],inactive
same,outcome,[1],inactive
same,outcome,[9],inactive
same,outcome,[3],inactive
same,Potency,[10],inactive
same,outcome,[4],inactive
same,outcome,[5],inactive
same,Potency,[6],inactive
same,Potency,[13],inactive
CCC(=O)OC/C=C/c1ccccc1,Potency,[8],inactive
same,outcome,[1],inactive
same,outcome,[9],inactive
same,Potency,[11],inactive
same,outcome,[4],inactive
same,outcome,[5],inactive
same,Potency,[6],inactive
same,Potency,[7],inactive
CC(C)(O)c1ccccc1CC[C@@H](SCC1(CC(=O)O)CC1)c1cccc(/C=C/c2ccc3ccc(Cl)cc3n2)c1,Potency,[8],inactive
same,outcome,[1],inactive
same,outcome,[9],inactive
same,outcome,[3],inactive
same,Potency,[10],inactive
same,outcome,[4],inactive
same,outcome,[5],inactive
same,Potency,[6],inactive
same,Potency,[7],inactive
C[Si](NC1CCCCC1)(NC1CCCCC1)NC1CCCCC1,Potency,[8],inactive
same,outcome,[1],inactive
same,outcome,[9],inactive
same,outcome,[3],inactive
same,Potency,[10],inactive
same,outcome,[5],inactive
same,Potency,[7],inactive
same,Potency,[12],inactive
same,Potency,[13],inactive
CO[Si](C)(OC)OC,outcome,[1],inactive
same,outcome,[9],inactive
same,outcome,[3],inactive
same,Potency,[10],inactive
same,outcome,[4],inactive
same,outcome,[5],inactive
same,Potency,[14],inactive
same,Potency,[7],inactive
CCCCCCCCCCCC[N+](C)(C)CC(=O)[O-],outcome,[1],inactive
same,outcome,[9],inactive
same,outcome,[3],inactive
same,Potency,[11],inactive
same,outcome,[4],inactive
same,outcome,[5],inactive
same,Potency,[6],24.5 µM (active)
same,Potency,[7],inactive
same,Potency,[12],inactive
same,Potency,[13],inactive
NC(=O)Nc1ccc(Cl)cc1,Potency,[8],inactive
same,outcome,[1],inactive
same,outcome,[9],inactive
same,outcome,[3],inactive
same,Potency,[10],inactive
same,outcome,[4],inactive
same,outcome,[5],inactive
same,Potency,[6],inactive
same,Potency,[7],inactive
CCCOCCOCCO,outcome,[1],inactive
same,outcome,[3],inactive
same,outcome,[4],inactive
same,Potency,[14],inactive
same,Potency,[6],inactive
same,Potency,[7],inactive
same,Potency,[12],inactive
same,Potency,[13],inactive
Cc1nc2ccccn2c(=O)c1CCN1CCC(C(=O)c2ccc(F)cc2)CC1,outcome,[1],inactive
same,outcome,[9],inactive
same,Potency,[10],inactive
same,Potency,[11],inactive
same,outcome,[4],inactive
same,outcome,[5],inactive
same,Potency,[14],inactive
same,Potency,[6],inactive
same,Potency,[7],inactive
same,Potency,[12],inactive
same,Potency,[13],inactive
same,outcome,[15],inactive
same,Potency,[16],inactive
same,outcome,[17],inactive
same,Potency,[18],inactive
same,outcome,[19],inactive
same,Potency,[20],inactive
